Rows were chosen to be rich in hits. Some 1.6% of all compounds tested hit in one or more screens of this group.
KCNQ2 block: blocks the rat KCNQ2 potassium channel | CHO-K1 KCNQ2, FluxOR thallium flux, 20 min; active compounds read low | B-score at 10 µM | hit rate 1.1% among 310,000;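 active = fluorescence ratio B-score at most minus 3 library SDs, with starting brightness B-score within 2 library SDs, cut at about -5.5 in these data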
Target sequence (O88943 whole entry, looked up): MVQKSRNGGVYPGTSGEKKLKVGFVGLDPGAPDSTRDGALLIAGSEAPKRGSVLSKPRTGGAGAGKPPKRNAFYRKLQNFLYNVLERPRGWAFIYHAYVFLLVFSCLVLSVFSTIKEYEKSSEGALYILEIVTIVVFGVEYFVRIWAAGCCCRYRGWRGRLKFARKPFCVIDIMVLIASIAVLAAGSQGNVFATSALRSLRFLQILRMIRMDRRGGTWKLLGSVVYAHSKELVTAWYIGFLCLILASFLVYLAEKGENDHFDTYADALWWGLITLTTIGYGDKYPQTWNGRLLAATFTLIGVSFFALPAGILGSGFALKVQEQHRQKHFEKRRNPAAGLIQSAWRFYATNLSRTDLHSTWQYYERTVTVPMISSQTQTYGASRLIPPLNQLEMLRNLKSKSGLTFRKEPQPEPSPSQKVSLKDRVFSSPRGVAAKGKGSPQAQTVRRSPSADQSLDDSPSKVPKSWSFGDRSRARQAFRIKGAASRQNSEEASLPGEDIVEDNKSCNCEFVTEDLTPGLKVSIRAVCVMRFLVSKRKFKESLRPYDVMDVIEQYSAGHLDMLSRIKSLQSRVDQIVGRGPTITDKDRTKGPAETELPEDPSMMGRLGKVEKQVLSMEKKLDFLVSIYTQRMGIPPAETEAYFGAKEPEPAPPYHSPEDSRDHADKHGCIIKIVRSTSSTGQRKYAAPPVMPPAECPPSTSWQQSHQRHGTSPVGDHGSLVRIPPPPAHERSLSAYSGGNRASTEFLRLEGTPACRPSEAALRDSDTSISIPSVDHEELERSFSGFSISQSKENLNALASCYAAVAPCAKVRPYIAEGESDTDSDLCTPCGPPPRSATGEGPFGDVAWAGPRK
KCNQ2 pot: enhances the rat KCNQ2 potassium channel. AID 2239. hit rate 0.54% among 310,000. O88943. B-score at 10 µM. CHO-K1 KCNQ2, FluxOR thallium flux fluorescence; active compounds read high;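 active = fluorescence ratio B-score at least 3 SD of library B-scores, with initial fluorescence B-score within 3 of them, cut at about 5.3 in these data; same plate scores as AID 2156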;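 also: B-score of peak minus minimum over baseline fluorescence ratio after K+ and Tl+ stimulus; positive B-score means potentiation of KCNQ2 with more thallium influx and brighter signal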
Kir21 conf inh: confirmation of mouse Kir2.1 potassium channel inhibitors | shares compounds with KCNQ2 pot | Kir2.1-expressing cells, FluxOR thallium flux fluorescence; active compounds read low | Tl flux remaining, % of negative control (active compounds read low), % at 10 µM | hit rate 41% among 2,300 | AID 2032;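 active = Primary-screen hit whose thallium flux fell at least 3 control SD below untreated wells in both duplicates, with normal baseline fluorescence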;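 also: 0% = blank wells without stimulus and 100% = stimulated no-compound controls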
HEK293 Tl flux: alters thallium flux in parental HEK293 cells, Kir2.1 counter-screen; shares compounds with KCNQ2 pot; FluxOR signal as % of negative control (100 = no effect), % at 10 µM; hit rate 19% among 2,300; FluxOR thallium flux fluorescence; 0% = unstimulated blank wells;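 active = dye signal at least 3 control SD above or below untreated wells in both duplicates, raw fluorescence within 3, either direction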;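 also: percent is based on the flux ratio of peak minus minimum fluorescence over baseline F0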
CHO-K1 ctr: alters thallium flux in parental CHO-K1 cells, KCNQ2 counter-screen. shares compounds with KCNQ2 pot. AID 2282. FluxOR thallium flux fluorescence; zero = vehicle mean+3SD, 100% = vehicle-minus-blank window. activity increase over 3SD of controls, % at 10 µM. hit rate 43% among 1,200;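 active = signal rise of at least 3 SD above the untreated control mean, in both duplicate wells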;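 also: counter screen of KCNQ2 potentiator hits so any rise reflects channel-independent effects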
KCNQ1 pot spec: tests whether KCNQ2 potentiators also act on human KCNQ1. hit rate 28% among 1,200. AID 2283. shares compounds with KCNQ2 pot. activation over 3SD threshold, % at 10 µM. CHO KCNQ1 stable, FluxOR thallium flux fluorescence; beyond 3SD, as % of vehicle-control signal;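 active = fluorescence ratio rise of at least 3 SD of vehicle wells above their mean, in both replicate wells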;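 also: 0% = vehicle mean plus 3 SD and 100% = vehicle minus unstimulated blank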
KCNQ2 pot conf: rat KCNQ2 channel potentiator confirmation; CHO-KCNQ2 cells, FluxOR thallium flux fluorescence; AID 2287; potentiation, less the hit threshold, % at 10 µM; shares compounds with KCNQ2 pot; hit rate 68% among 1,200;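 active = fluorescence ratio rising 3 SD or more over the vehicle control mean in both replicates, plus primary screen hit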;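 also: peak minus minimum thallium fluorescence divided by baseline after K/Tl stimulus; 0% = vehicle mean plus 3 SD and 100% = vehicle minus unstimulated blank difference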
Kir21 spec: selectivity of KCNQ2 potentiators: effect on mouse Kir2.1 | hit rate 2% among 1,200 | AID 2345 | activity over 3SD threshold, % at 10 µM | shares compounds with KCNQ2 pot | HEK293 Kir2.1, FluxOR thallium flux fluorescence;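 active = fluorescence ratio rise of at least 3 SD above the vehicle-control mean, seen in both replicates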;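 also: 0% = vehicle mean plus 3 SD and 100% = vehicle minus no-stimulus blank window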
KCNQ2 W236L pot: KCNQ2 potentiators acting on retigabine-insensitive rat KCNQ2 W236L mutant. shares compounds with KCNQ2 pot. CHO KCNQ2-W236L, automated patch clamp current. current increase over 3SD of negative controls (%), active compounds read high, % at 25 µM. hit rate 10% among 940;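 active = current increase at least 3 SD of the untreated controls above them in both duplicate recordings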
Numbers without * were called inactive; i = inactive; nt = no result shown; ! = a repeat was not active.

SMILES | KCNQ2 block | KCNQ2 pot | Kir21 conf inh | HEK293 Tl flux | others
COC(=O)C1=CN(Cc2ccc(OC)cc2)C=C(C(=O)OC)C1c1ccsc1 | i | nt | nt | nt
CC(C)(C)N(NC(=O)OCc1ccccc1)C(=O)c1ccccc1 | i | nt | nt | nt
COc1ccc(CNCC(O)(c2ccc(F)cc2)c2ccc(F)cc2)cc1 | i | nt | i | i
CCOC(=O)c1c(CSc2ccsc2)n(C)c2cc(Br)c(O)c(CN(C)C)c12 | i | nt | 60%* | 66%*
NC(=NCCCCCCN=C(N)/N=C(\N)Nc1ccc(Cl)cc1)/N=C(\N)Nc1ccc(Cl)cc1 | i | 7*! | i | i | CHO-K1 ctr=3.9*;KCNQ1 pot spec=-14;KCNQ2 pot conf=44*;Kir21 spec=-70
Cc1cc(C)n(-c2ccc(C(=O)NCc3ccc(F)cc3)cc2)n1 | i | 1.1 | 22%* | i
COc1cccc(CNS(=O)(=O)/C=C/c2ccc(OC)c(OC)c2)c1 | i | 0.62 | nt | nt
O=C(NC(NCc1ccccc1)C(Cl)(Cl)Cl)c1cccnc1 (configuration not stated) | i | nt | nt | nt
COc1ccc(C2C(Oc3ccccc3)C(=O)N2c2ccc(C)c(C)c2)cc1OC (configuration not stated) | i | nt | nt | nt
CC(C)(C)c1ccc(C(=O)NCCOc2ccccc2)cc1 | i | nt | nt | nt
Oc1ccc(COCc2ccccc2)c2cccnc12 | i | 5.9* | i | i | CHO-K1 ctr=15*;KCNQ1 pot spec=-13;KCNQ2 pot conf=1.0*;Kir21 spec=-46;KCNQ2 W236L pot=i
CCc1nc(OCC(=O)c2ccccc2)c(C#N)c2c1COC(C)(C)C2 | i | 9.6* | i | i | CHO-K1 ctr=57*;KCNQ1 pot spec=-6;KCNQ2 pot conf=20*;Kir21 spec=-48;KCNQ2 W236L pot=i
COc1cc(OC)c2c(=O)cc(-c3ccccc3)oc2c1 | i | nt | nt | nt
Oc1ccccc1Nc1nc(NCc2ccccc2)c2ccccc2n1 | i | nt | nt | nt
COc1ccc(CCN=C(N)C(C)c2ccccc2)cc1OC (configuration not stated) | i | 0.65 | nt | nt
O=C(Cc1cccc(C(F)(F)F)c1)Nc1ccccc1 | i | 9* | i | i | CHO-K1 ctr=35*;KCNQ1 pot spec=59*;KCNQ2 pot conf=13*;Kir21 spec=-35;KCNQ2 W236L pot=i
C=CCOc1ccc(CN(C)CC(O)COc2ccc(CCC(C)=O)cc2)cc1 (configuration not stated) | i | 1.1 | nt | nt
COc1ccc(NC(=O)CSCC(=O)Nc2cc(Cl)ccc2N2CCOCC2)cc1 | i | 4.7 | nt | nt
OC(COc1ccc2cc(Br)ccc2c1)CN1CCN(c2ccccn2)CC1 (configuration not stated) | i | 7.4* | i | i | CHO-K1 ctr=-7;KCNQ1 pot spec=14*;KCNQ2 pot conf=-11;Kir21 spec=-11
Cc1cc(Cn2nc(-c3ccccc3)cc2C(=O)NCc2cccc(C(F)(F)F)c2)on1 | i | 1.1 | nt | nt
O=C(Nc1cccnc1)Nc1cccc(F)c1 | i | 6.7* | i | i | CHO-K1 ctr=2.5*;KCNQ1 pot spec=7.3*;KCNQ2 pot conf=16*;Kir21 spec=-21;KCNQ2 W236L pot=18%*
CCn1c(SCC(=O)NC(C)c2ccccc2)nc2ccccc21 (configuration not stated) | i | nt | nt | nt
Cc1ccc(-n2nnnc2-c2ccccc2)cc1 | i | nt | nt | nt
Cc1nc2cc(S(=O)(=O)N3CCC(C(=O)O)CC3)ccc2n1C1CCCC1 | i | 0.09 | nt | nt
CCOc1ccc(OCC(=O)OCC(=O)N(CC(C)C)c2c(N)n(Cc3ccccc3)c(=O)[nH]c2=O)cc1 | i | 0.81 | nt | nt
SMILES | KCNQ2 block | KCNQ2 pot | Kir21 conf inh | HEK293 Tl flux | others
COC(=O)CN(c1ccccn1)S(=O)(=O)c1ccccc1 | i | nt | nt | nt
CC(C)(C)CC(=O)Nc1ccc(Nc2ccccc2)cc1 | i | 6.3* | i | i | CHO-K1 ctr=133*;KCNQ1 pot spec=-21;KCNQ2 pot conf=16*;Kir21 spec=-40;KCNQ2 W236L pot=i
CSc1ccccc1NC(=O)CO/N=C(\C)c1cc2ccccc2o1 | i | nt | nt | nt
CCCCCOc1ccc(CSC(=N)N)cc1[N+](=O)[O-] | i | nt | 29%* | i
CN1C=CC=C/C1=C1/SC(=S)N(Cc2ccccc2)C1=O | i | 0.67 | nt | nt
Cc1cc(C)c(NC(=O)c2ccoc2C)c(C)c1 | i | 6.1* | i | i | CHO-K1 ctr=-3;KCNQ1 pot spec=-3;KCNQ2 pot conf=9.5*;Kir21 spec=-16;KCNQ2 W236L pot=i
COc1ccc(S(=O)(=O)Cc2ccc(C(=O)NCc3ccco3)o2)cc1 | i | 0.99 | nt | nt
COc1cccc(-c2cc(C(F)(F)F)n3ncc(C(=O)N4CCc5ccccc5C4)c3n2)c1 | i | nt | nt | nt
CC12CCC(C(=O)Nc3cccc4ccccc34)(C1Br)C2(C)C (configuration not stated) | i | 10* | i | i | CHO-K1 ctr=1.5*;KCNQ1 pot spec=-25;KCNQ2 pot conf=48*;Kir21 spec=-21;KCNQ2 W236L pot=i
COc1cccc(NC(=O)CN(C)C(=O)c2cc(-c3ccco3)nc3ccccc23)c1 | i | nt | nt | nt
Cc1cc(S(=O)(=O)NCC2CC2)c(Cl)cc1Cl | i | nt | nt | nt
O=C(CSc1ccccc1)N/N=C/c1ccccc1O | i | 6* | i | i | CHO-K1 ctr=-11;KCNQ1 pot spec=-14;KCNQ2 pot conf=25*;Kir21 spec=-30;KCNQ2 W236L pot=i
CNC(=O)CS(=O)CC(=O)Nc1cc(OCCOC)c(Cl)cc1Cl (configuration not stated) | i | 1.6 | nt | nt
CS(=O)(=O)N(CC(=O)N1CCCCC1)C1CCCCC1 | i | 13* | i | i | CHO-K1 ctr=-8;KCNQ1 pot spec=-25;KCNQ2 pot conf=-12;Kir21 spec=-23
NC1=C([N+](=O)[O-])C(c2ccc3c(c2)OCO3)C2=C(CCCC2=O)O1 (configuration not stated) | i | nt | nt | nt
COc1ccccc1CNC(=O)CC(C)c1ccccc1 (configuration not stated) | i | nt | nt | nt
S=c1[nH]c2cc(Cl)ccc2s1 | i | 18* | i | 552%* | CHO-K1 ctr=10*;KCNQ1 pot spec=-12;KCNQ2 pot conf=54*;Kir21 spec=2.3*;KCNQ2 W236L pot=i
COC(=O)CN(c1ccc(C)cc1)S(=O)(=O)c1ccc2c(c1)n(C)c(=O)c(=O)n2C | i | 0.05 | nt | nt
CC(C)COCc1ccc(O)c2ncccc12 | i | 7.7* | i | i | CHO-K1 ctr=-27;KCNQ1 pot spec=11*;KCNQ2 pot conf=51*;Kir21 spec=-37;KCNQ2 W236L pot=i
COCCn1c(SCC(=O)Nc2nc(C)c(Cl)cc2Cl)nc2ccccc21 | i | 0.7 | 62%* | i
COc1ccccc1CCC(=O)NNC(=O)c1ccccc1 | i | 1.6 | nt | nt

Screens (PubChem)
